Laboratory results as given in PubChem BioAssay (NCATS).
Records with an inconclusive call do not appear. Activity calls are given as the source filed them. The call rests on the fitted dose curve; in most records, active means well fitted cell-killing curve with a large enough effect; inconclusive means small, poorly fitted or top-dose-only effect, or effect the other way; inactive means flat fitted curve, though single readings scatter.

Experiments:
Test in all cases: Primary qHTS to identify gynecologic anti-cancer compounds using libraries of approved drugs and bioactive compounds (AID 1345084); further: nearly all actives have a fitted effect of over 55% in size
C33A = conditions: Gynecologic cancer cell panel viability, ATPlite luminescence, 48 h; series mostly up to 57.5 µM
In short: (§1)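 Five-point cytotoxicity, 48 h drug exposure at 37 C, 5% CO2, on cells seeded 16 h beforehand. ATP content read by ATPlite luminescence.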

CAOV3 = conditions: Gynecologic cancer cell panel viability, ATPlite luminescence, 48 h; series mostly up to 57.5 µM
In short: as §1

CASKI = conditions: Gynecologic cancer cell panel viability, ATPlite luminescence, 48 h; series mostly up to 57.5 µM
In short: as §1

Es-2 = conditions: Gynecologic cancer cell panel viability, ATPlite luminescence, 48 h; series mostly up to 57.5 µM
In short: as §1

HeLa = conditions: Gynecologic cancer cell panel viability, ATPlite luminescence, 48 h; series mostly up to 57.5 µM
In short: as §1

Hek293T = conditions: Gynecologic cancer cell panel viability, ATPlite luminescence, 48 h, control line for the selectivity index; series mostly up to 57.5 µM
In short: as §1

JEG-3 = conditions: Gynecologic cancer cell panel viability, ATPlite luminescence, 48 h; series mostly up to 57.5 µM
In short: as §1

OV90 = conditions: Gynecologic cancer cell panel viability, ATPlite luminescence, 48 h; series mostly up to 57.5 µM
In short: as §1

PA-1 = conditions: Gynecologic cancer cell panel viability, ATPlite luminescence, 48 h; series mostly up to 57.5 µM
In short: as §1

SKOV3 = conditions: Gynecologic cancer cell panel viability, ATPlite luminescence, 48 h; series mostly up to 57.5 µM
In short: as §1

Tov-21-G = conditions: Gynecologic cancer cell panel viability, ATPlite luminescence, 48 h; series mostly up to 57.5 µM
In short: as §1

Tov112D = conditions: Gynecologic cancer cell panel viability, ATPlite luminescence, 48 h; series mostly up to 57.5 µM
In short: as §1
On the % scale 0 is the no-effect control and ±100 the full control effect.

COc1ccc(/C=C/C(=O)N2CCCC2)cc1
inactive: Potency (C33A) | Potency (CAOV3) | outcome (CASKI) | Potency (Es-2) | Potency (HeLa) | Potency (Hek293T) | Potency (JEG-3) | Potency (OV90) | Potency (PA-1) | Potency (SKOV3) | Potency (Tov-21-G) | Potency (Tov112D)

COc1ccc(O[C@@H]2O[C@H](CO)[C@@H](O)[C@H](O)[C@H]2O)cc1OC
inactive: Potency (C33A) | Potency (CAOV3) | outcome (CASKI) | Potency (Es-2) | Potency (HeLa) | Potency (Hek293T) | Potency (JEG-3) | Potency (OV90) | Potency (PA-1) | Potency (SKOV3) | Potency (Tov-21-G) | Potency (Tov112D)

C[C@@H]1O[C@@H](O[C@H]2[C@H](OC(=O)[C@]34CCC(C)(C)C[C@H]3C3=CCC5[C@@]6(C)CC[C@H](O[C@@H]7O[C@H](CO[C@@H]8OC[C@H](O)[C@H](O)[C@H]8O[C@@H]8OC[C@@H](O)[C@H](O)[C@H]8O)[C@@H](O)[C@H](O)[C@H]7O)C(C)(C)C6CC[C@@]5(C)[C@]3(C)C[C@H]4O)O[C@H](CO)[C@@H](O)[C@@H]2O)[C@H](O[C@@H]2O[C@H](CO)[C@@H](O)[C@H](O)[C@H]2O)[C@H](O)[C@H]1O[C@@H]1OC[C@@H](O)[C@H](O[C@@H]2OC[C@@H](O)[C@H](O)[C@H]2O)[C@H]1O (stereo partly drawn)
inactive: activity change, negative = cytotoxicity (C33A) 6.83% [at 6.55 µM] | activity change, negative = cytotoxicity (CAOV3) -0.37% [at 6.55 µM] | activity change, negative = cytotoxicity (CASKI) -2.72% [at 6.55 µM] | activity change, negative = cytotoxicity (Es-2) -1.37% [at 6.55 µM] | activity change, negative = cytotoxicity (HeLa) 0.0394% [at 6.55 µM] | activity change, negative = cytotoxicity (Hek293T) 6.55% [at 6.55 µM] | activity change, negative = cytotoxicity (JEG-3) 9.73% [at 6.55 µM] | activity change, negative = cytotoxicity (OV90) -1.86% [at 6.55 µM] | activity change, negative = cytotoxicity (PA-1) 1.34% [at 6.55 µM] | activity change, negative = cytotoxicity (SKOV3) 0% [at 6.55 µM] | activity change, negative = cytotoxicity (Tov-21-G) -2.86% [at 6.55 µM] | activity change, negative = cytotoxicity (Tov112D) 0.0551% [at 6.55 µM]

CC1CCC2C(C)(C)[C@H](O)CC[C@]2(C)C12Cc1c(O)cc3c(c1O2)CN(C(CCC(=O)O)C(=O)O)C3=O (stereo partly drawn)
inactive: Potency (C33A) | Potency (CAOV3) | outcome (CASKI) | Potency (Es-2) | Potency (HeLa) | Potency (Hek293T) | Potency (JEG-3) | Potency (OV90) | Potency (PA-1) | Potency (SKOV3) | Potency (Tov-21-G) | Potency (Tov112D)

O=C(Nc1cc(-c2ccccc2)nn1-c1ccccc1F)c1ccc([N+](=O)[O-])cc1
inactive: Potency (C33A) | Potency (CAOV3) | outcome (CASKI) | Potency (Es-2) | Potency (HeLa) | Potency (Hek293T) | Potency (JEG-3) | Potency (OV90) | Potency (PA-1) | Potency (SKOV3) | Potency (Tov-21-G) | Potency (Tov112D)

CC1=C(C(=O)OC2OC(COC3OC(CO)C(O)C(O)C3O)C(O)C(O)C2O)C(C)(C)CCC1 (stereo not drawn)
inactive: Potency (C33A) | Potency (CAOV3) | outcome (CASKI) | Potency (Es-2) | Potency (HeLa) | Potency (Hek293T) | Potency (JEG-3) | Potency (OV90) | Potency (PA-1) | Potency (SKOV3) | Potency (Tov-21-G) | Potency (Tov112D)

CC(C)(O)C(O)C(=O)OCc1ccc(O[C@@H]2O[C@H](CO)[C@@H](O)[C@H](O)[C@H]2O)cc1 (stereo partly drawn)
inactive: Potency (C33A) | Potency (CAOV3) | outcome (CASKI) | Potency (Es-2) | Potency (HeLa) | Potency (Hek293T) | Potency (JEG-3) | Potency (OV90) | Potency (PA-1) | Potency (SKOV3) | Potency (Tov-21-G) | Potency (Tov112D)

COC(=O)[C@]1(C)CCC[C@@]2(C)C(=O)CC[C@H]3C(=O)C=C(CC[C@@H]21)C3O (stereo partly drawn)
inactive: Potency (C33A) | Potency (CAOV3) | outcome (CASKI) | Potency (Es-2) | Potency (HeLa) | Potency (Hek293T) | Potency (JEG-3) | Potency (OV90) | Potency (PA-1) | Potency (SKOV3) | Potency (Tov-21-G) | Potency (Tov112D)

Oc1ccc2c(-c3c(-c4ccccn4)nn4c3CCC4)ccnc2c1
inactive: Potency (C33A) | Potency (CAOV3) | outcome (CASKI) | Potency (Es-2) | Potency (HeLa) | Potency (Hek293T) | Potency (JEG-3) | Potency (OV90) | Potency (PA-1) | Potency (SKOV3) | Potency (Tov-21-G) | Potency (Tov112D)

COc1cc(O)c(C(=O)O)c(CCc2ccccc2)c1
inactive: Potency (C33A) | Potency (CAOV3) | outcome (CASKI) | Potency (Es-2) | Potency (HeLa) | Potency (Hek293T) | Potency (JEG-3) | Potency (OV90) | Potency (PA-1) | Potency (SKOV3) | Potency (Tov-21-G) | Potency (Tov112D)

CC(=O)O[C@H]1[C@H](O[C@H]2CC[C@]34C[C@]35CC[C@]3(C)[C@@H]([C@@]6(C)CC[C@@H](C(C)(C)O)O6)[C@@H](O)C[C@@]3(C)[C@@H]5C[C@H](O[C@@H]3O[C@H](CO)[C@@H](O)[C@H](O)[C@H]3O)[C@H]4C2(C)C)OC[C@@H](OC(C)=O)[C@@H]1O
inactive: Potency (C33A) | Potency (CAOV3) | outcome (CASKI) | Potency (Es-2) | Potency (HeLa) | Potency (Hek293T) | Potency (JEG-3) | Potency (OV90) | Potency (PA-1) | Potency (SKOV3) | Potency (Tov-21-G) | Potency (Tov112D)

C=Cc1ccc(O[C@@H]2O[C@H](CO[C@@H]3O[C@@H](C)[C@H](O)[C@@H](O)[C@H]3O)[C@@H](O)[C@H](O)[C@H]2O)cc1
inactive: Potency (C33A) | Potency (CAOV3) | outcome (CASKI) | Potency (Es-2) | Potency (HeLa) | Potency (Hek293T) | Potency (JEG-3) | Potency (OV90) | Potency (PA-1) | Potency (SKOV3) | Potency (Tov-21-G) | Potency (Tov112D)

COc1ccc2[nH]c(S(=O)Cc3ncc(C)c(OC)c3C)nc2c1 (stereo not drawn)
inactive: Potency (C33A) | Potency (CAOV3) | outcome (CASKI) | Potency (Es-2) | Potency (HeLa) | Potency (Hek293T) | Potency (JEG-3) | Potency (OV90) | Potency (PA-1) | Potency (SKOV3) | Potency (Tov-21-G) | Potency (Tov112D)

C/C=C(/C)C(=O)O[C@H]1C[C@]2(C)O[C@@H]2[C@@H](OC(C)=O)[C@@]2(C)CC[C@@](O)(C(C)C)[C@H]12
inactive: Potency (C33A) | Potency (CAOV3) | outcome (CASKI) | Potency (Es-2) | Potency (HeLa) | Potency (Hek293T) | Potency (JEG-3) | Potency (OV90) | Potency (PA-1) | Potency (SKOV3) | Potency (Tov-21-G) | Potency (Tov112D)
